Laboratory results from PubChem BioAssay AID618 (Sanford-Burnham Center for Chemical Genomics, 2007).
In all, about 87,000 compounds went through this assay and about 540 (0.62%) were called active. No rule for the calls is given here. Only a selection was taken, and actives are over-represented in it overall. Results with a measured potency or affinity are listed apart.

Assay: inhibitors of MT1-MMP promoter transcription, cell-based, luciferase reporter, luminescence (AID 618);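 also: actives suppress MT1-MMP promoter-driven transcription so potencies describe inhibitors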
Conditions: MT1-MMP promoter luciferase reporter cells

SMILES	outcome
Cc1cc2nnc(SCC(=O)N3C(C)CCCC3C)n2c(N)n1 (stereo not given)	inactive
Cc1ccc2nc3n(c(=O)c2c1)CCCCC3	inactive
c1ccc(-c2noc(C3CCCCC3)n2)nc1	inactive
O=C(NNC(=O)c1ccc(SCC2CCCO2)c([N+](=O)[O-])c1)c1ccc(F)cc1 (stereo not given)	inactive
O=C(CSc1nnc(-c2cccs2)o1)c1cccs1	inactive
Cn1c(/C=C/c2ccc([N+](=O)[O-])o2)nc2ccccc2c1=O	active
O=C1CC(C(=O)Nc2cccc3ccccc23)C2(CCCC2)O1 (stereo not given)	inactive
O=C(NCC(c1cccnc1)N1CCOCC1)c1ccc2c(c1)OCO2 (stereo not given)	inactive
COc1ccc(C(=O)NCCC2=CCCCC2)cc1OC	inactive
c1nc(N2CCOCC2)c2[nH]cnc2n1	inactive
O=C(/C=C\Nc1cccc(F)c1)c1ccc2c(c1)OCO2	inactive
COc1ccc(OC)c(S(=O)(=O)NC2CCCCC2)c1	inactive
O=C(CSc1ccccc1)Nc1cccnc1	inactive
C=CCn1c(C)cc(C(=O)CSc2n[nH]c(N)n2)c1C	inactive
O=C(O)c1cccc(NC(=O)c2cccc(S(=O)(=O)N3CCCCC3)c2)c1	inactive
COC(=O)[C@@H]1C[C@H]2CC[C@H](O)C[C@H]2N1Cc1ccc(-c2ccccc2)cc1	active
O=C(Nc1cnccn1)c1ccncc1	inactive
Cc1ccc(C(=O)n2cnnc2N)cc1	inactive
COCCOC(=O)c1[nH]c2c(c1C)C(=O)CC(c1cc(OC)ccc1OC)C2 (stereo not given)	inactive
CC(=O)c1cccc(NC(=O)N2CCCC2C(=O)NCc2ccc(F)cc2)c1 (stereo not given)	inactive
CCCCOc1ccc(C(=O)Nc2cccc(C)n2)cc1	inactive
COc1cccc(C(=O)Cn2c(=N)n(C)c3ccccc32)c1	active
CCSc1nnc(NC(=O)CSc2nccn2-c2cccc(C)c2C)s1	inactive
CC(C)N(Cc1nc(-c2ccc(Cl)cc2)no1)C(=O)CN(C)S(=O)(=O)c1ccc(Cl)cc1	inactive
CC(C)COC(=O)CNc1n[nH]c(=S)[nH]c1=O	inactive

SMILES	outcome
Cc1nn(C)cc1C1C2=C(CC(C)(C)CC2=O)OC2=C1C(=O)CC(C)(C)C2	inactive
COc1cccc(NS(=O)(=O)c2ccc3[nH]cc(C(=O)NC4CC4)c(=O)c3c2)c1	inactive
COCCn1c(C)cc(C(=O)CSc2nncn2-c2ccccc2)c1C	inactive
Cc1cn(Cc2ccccc2)c(=O)[nH]c1=O	inactive
COC(=O)[C@@H]1C[C@@H]2CC[C@@H](O)C[C@@H]2N1Cc1ccc(Cl)cc1	inactive
Oc1ccc(Nc2nc3ccccc3nc2Nc2ccc(O)cc2)cc1	inactive
COc1cccc(N2CCN(c3ncnc4c3[nH]c3ccccc34)CC2C)c1 (stereo not given)	inactive
CCC(C)C1C(C#N)=C(N)Oc2n[nH]c(-c3ccccc3)c21 (stereo not given)	inactive
COc1ccc(CCNC(=O)N2CCOCC2)cc1	inactive
Cc1ccc(OCC(=O)Nc2ccc(N3CCOCC3)cc2)cc1	inactive
c1ccc2sc(N3CCOCC3)nc2c1	inactive
CC(=O)N=c1sc2ccccc2n1C	inactive
O=C(CNC(=O)c1ccco1)NCC(=O)OC(C(=O)c1ccccc1)c1ccc(Cl)cc1 (stereo not given)	inactive
COC(=O)c1ccccc1NC(=O)CN1CCC(NC(=O)c2ccccc2C)CC1	inactive
O=C(CCl)Nc1cccc(-c2cnc3ccccc3n2)c1	active
COc1ccc(CCNC(=O)CSc2nnc(-c3ccc(F)cc3)o2)cc1OC	inactive
O=S(=O)(c1ccc2c(c1)C(=NO)c1cc(S(=O)(=O)N3CCCCC3)ccc1-2)N1CCCCC1	active
Cc1ccc(CNC(=O)[C@H]2C[C@@H]2[C@H](NP(=O)(c2ccccc2)c2ccccc2)c2ccccc2)o1	inactive
Cc1ccc(NC(=O)c2noc3c2CCCCC3)cc1	inactive
NC(=O)c1ccccc1N/C=C/C(=O)c1ccc(Cl)cc1	inactive
Cc1ccc(-c2nc3cc(NS(=O)(=O)c4ccc(C)cc4)ccc3o2)cc1	inactive
CCOC(=O)COc1nc(Nc2ccccc2C)nc(N(C)C)n1	inactive
Cc1sc2nc(SCC(=O)NCc3cccs3)[nH]c(=O)c2c1C	inactive
C=CCn1c(SCc2c(C)noc2C)nc2cc(C(=O)O)ccc2c1=O	inactive
CS(=O)(=O)N1CCC(C(=O)N2CCc3ccccc3C2)CC1	inactive

SMILES	outcome
O=C(CCN1C(=O)c2ccccc2C1=O)Nc1ccccn1	inactive
CCOC(=O)c1[nH]c2ccc(F)cc2c1NC(=O)C1=COCCO1	inactive
O=C(NCCOc1ccccc1)c1ccc2c(c1)OCO2	active
CCOc1ccccc1C1CC(=O)Nc2cc3c(cc21)OCCO3 (stereo not given)	inactive
COc1ccc(OC)c(S(=O)(=O)Nc2ccc(CC(=O)O)cc2)c1	inactive
COc1ccc(-c2nc(-c3cccs3)c(-c3cccs3)[nH]2)cc1O	inactive
CC(C)n1nnnc1C(c1ccc(F)cc1)N1CCN(C2CCCC2)CC1 (stereo not given)	inactive
CCc1nnc(NC(=O)CSc2nc3c(cc2C#N)CCCC3)s1	inactive
O=C(NCC1CCCCC1)C1CCN(C(=O)NC2CCCCC2)CC1	inactive
COc1ccc(-c2cc(=O)c3ccccc3s2)cc1	inactive
CCOc1ccc(C2c3c(oc4ccccc4c3=O)C(=O)N2CCCN2CCOCC2)cc1OCC (stereo not given)	inactive
CCC(=O)Nc1cc2nn(-c3ccccc3)nc2cc1Cl	active
COc1ccc(C(=O)Nn2c(SCC(=O)NC3CCCC3)nc3ccccc3c2=O)cc1	inactive
COc1ccc(N2CCN(C(=O)CCNS(=O)(=O)c3cccs3)CC2)cc1	inactive
CC(=O)N(Cc1ccc(F)cc1)C1=C(NCc2ccccc2)C(=O)c2ccccc2C1=O	active
O=C(CN1CCN(C(=O)c2ccco2)CC1)Nc1c2c(nc3c1CCC3)CCCC2	inactive
N#Cc1c(NC(=O)CSc2nc(N)cc(=O)[nH]2)sc2c1CCCCCC2	inactive
CN1/C(=C\C(=O)c2ccco2)C(C)(C)c2ccccc21	inactive
CCOC(=O)CNC(=O)CSc1ncnc2c1cnn2-c1ccccc1	inactive
CC1=C(C#N)C(c2cccnc2)C2=C(CC(c3ccc(Cl)cc3)CC2=O)N1 (stereo not given)	inactive
COCc1cc(C)nc2sc(C(=O)Nc3nccs3)c(N)c12	inactive
CCOC(=O)/C(=C/Nc1ccccc1)[N+](=O)[O-]	inactive
COc1ccc(-c2nc(-c3ccncc3)no2)cc1OC	inactive
O=C(Nc1ccc(N2CCOCC2)cc1)c1cnsn1	active
O=C(CC1(O)C(=O)Nc2ccccc21)c1ccc(-n2cccc2)cc1 (stereo not given)	inactive
